Data reported in article PMC7819943, “Rice protein-binding microarrays: a tool to detect cis-acting elements near promoter regions in rice”.
In all, about 68,000 sequences were measured (“fluorescence intensity (a.u.)”: median about 9,100, highest 2% from about 16,000 on). Many of the other results were omitted from the sample, so the highest values are more common in it than they were.

These sequences were tested against OsWRKY34 (Oryza sativa, UniProt Q0JBA9 1-250) (assay: protein-binding microarray (RPBM); PBS, 2% BSA, 51.3 ng/ul salmon testes DNA, 50 uM zinc acetate, 200 nM TF, 25 C, 1 h; high values mean tight binding). Conditions: protein: recombinant; tags: N-terminal polyhistidine and DsRed monomer fusion (pET32a); label: CyDye5-dUTP incorporated in the synthesized complementary strand; 3' TTTTT single-stranded linker to array surface; dsDNA, one strand shown.
Sequence of OsWRKY34 (Q0JBA9 entry or part of it): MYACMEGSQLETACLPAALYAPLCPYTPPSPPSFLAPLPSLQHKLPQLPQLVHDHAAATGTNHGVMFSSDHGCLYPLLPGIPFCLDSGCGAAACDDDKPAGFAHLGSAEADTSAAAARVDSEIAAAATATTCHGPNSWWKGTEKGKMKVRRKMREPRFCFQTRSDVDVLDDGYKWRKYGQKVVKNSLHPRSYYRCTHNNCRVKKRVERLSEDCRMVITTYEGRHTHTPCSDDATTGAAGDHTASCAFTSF
In short: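 Using Ni–NTA, transcription factors fused N-terminally to polyhistidine and DsRed were purified after expression in E. coli BL21-CodonPlus. These were incubated at 200 nM with a blocked, double-stranded custom Agilent array for 1 h at 25 °C in a buffer containing 50 µM zinc acetate, and the array was washed. The binding signal is per-feature fluorescence intensity (arbitrary units) on an Axon 4000B scanner.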
With “GATAGGGTTAGGGTTAGGGTTTTCCCTGGTCCGCATCTTCCGGAGTCACCTAGTGCAG” the binding signal was 9320 fluorescence intensity (a.u.). With “CAACCCCTTACTTCATCACCTACTCATGTCAACACATAGCCGGAGTCACCTAGTGCAG” the binding signal was 8850 fluorescence intensity (a.u.). With “GTGGTTTCATCTATTTTGTGTTGTTTACTCGTATCTGTTACGGAGTCACCTAGTGCAG” the binding signal was 10600 fluorescence intensity (a.u.). “CTTTTATATAGCTTTGTCTAGTCTTGTGAATTCTCAATTGCGGAGTCACCTAGTGCAG” was tested, and the binding signal was 8530 fluorescence intensity (a.u.). With “TTTTTCCGTGTGTGTCGTTTCGTTCTTGTTTGTTCGGGTCCGGAGTCACCTAGTGCAG” the binding signal was 12400 fluorescence intensity (a.u.). For “ACCTTTTATGGTGGGGTAGGAGTAGGTGACGGTGGAGATTCGGAGTCACCTAGTGCAG”, the binding signal was 19000 fluorescence intensity (a.u.). “CGTGTCGAGCTCTGTCTCCTCGTCTTCATCCGCCGCTTCACGGAGTCACCTAGTGCAG” was tested, and the binding signal was 18100 fluorescence intensity (a.u.). For “ACTCACCTCTCTCATCTTTCGTGCACACATTTTTCAATTTCGGAGTCACCTAGTGCAG”, the binding signal was 17700 fluorescence intensity (a.u.). With “TTCCTCTACATTCTACGTCCGGTTGGATTTTGCATGCGATCGGAGTCACCTAGTGCAG” the binding signal was 8640 fluorescence intensity (a.u.). With “ATATACTCCCTCCTTCCCTAAATGTTTGACGCCGTTGACTCGGAGTCACCTAGTGCAG” the binding signal was 11400 fluorescence intensity (a.u.). “AGTCAGTGACATCTATCTTTTCATCGATGTGTCTATTGCCCGGAGTCACCTAGTGCAG” was tested, and the binding signal was 8640 fluorescence intensity (a.u.). In the case of “CTGCGCTCTCCATTGTTTTGTGTTGTGTTTGTTTGCAGTCCGGAGTCACCTAGTGCAG”, the binding signal is reported as 17700 fluorescence intensity (a.u.). With “GCTAAATACCAGCGAAGCAGTCGCCCGCGCAAACGCGCGCCGGAGTCACCTAGTGCAG” the binding signal was 8220 fluorescence intensity (a.u.). “AACCACCCCGCGTTTCCAGTCTCCACCACATCAACTCCCCCGGAGTCACCTAGTGCAG” was tested, and the binding signal was 10200 fluorescence intensity (a.u.). For “CCCTGGTTTCCGTGTCCAATGTTTGACCGTCCGTCTTATTCGGAGTCACCTAGTGCAG”, the binding signal was 10200 fluorescence intensity (a.u.). “GTGTGTGTTTTTGCAAAAGTTTTCTATAGAAAAGTTACATCGGAGTCACCTAGTGCAG” was tested, and the binding signal was 8210 fluorescence intensity (a.u.). In the case of “GTAGGAAAGTTTGTTTGTGTGTGTAGAAAAGTTTTGATGTCGGAGTCACCTAGTGCAG”, the binding signal is reported as 21000 fluorescence intensity (a.u.). In the case of “GCCGCATGGTGGTGCTGGTTGGGGTGGTGGTGGTGGCGGCCGGAGTCACCTAGTGCAG”, the binding signal is reported as 14800 fluorescence intensity (a.u.). “ATTTTTTATGGGTGTTTGGTTAGTGGGTGGGAGTGGGATACGGAGTCACCTAGTGCAG” was tested, and the binding signal was 12000 fluorescence intensity (a.u.). “AGGAGGCGCTACCTTCTATTCCTCACCGGCTCACCGCTATCGGAGTCACCTAGTGCAG” was tested, and the binding signal was 9700 fluorescence intensity (a.u.). In the case of “GAGATGCGGCACGGTTGGCTTGTTGACTTTTTCCGGCCCGCGGAGTCACCTAGTGCAG”, the binding signal is reported as 17500 fluorescence intensity (a.u.). “CTCTCTCTCTCTCTCTCTCTCTCTCTCGATGCCGACGCTTCGGAGTCACCTAGTGCAG” was tested, and the binding signal was 11000 fluorescence intensity (a.u.). With “CCCTCCCTGGCCGTCGTGCCCGCCGCTGCTCGCCTTCGGCCGGAGTCACCTAGTGCAG” the binding signal was 10100 fluorescence intensity (a.u.). With “TAATTTTTATAGGCCTGTTCATATTTTCTACCGTTGATTTCGGAGTCACCTAGTGCAG” the binding signal was 10300 fluorescence intensity (a.u.). With “CTTATTTGTAGCTTCCTTTTTTTTTCCTTTTTCTTTTATTCGGAGTCACCTAGTGCAG” the binding signal was 10400 fluorescence intensity (a.u.). In the case of “CTGATTTTCATTTGAGAACAAAGTTTCTACGCATATTACCCGGAGTCACCTAGTGCAG”, the binding signal is reported as 8240 fluorescence intensity (a.u.). With “ACATGTGGGGCCTATTTATTTCTTTTTTTTTAAAAAAAAACGGAGTCACCTAGTGCAG” the binding signal was 8480 fluorescence intensity (a.u.). With “TAGGCTGTATTCTTATCCACTCATGCAGTGCTCTGATAGGCGGAGTCACCTAGTGCAG” the binding signal was 11000 fluorescence intensity (a.u.). In the case of “TCTTCATTTCCGTGTTCAGCAGCTTTGCAATAATTTCTATCGGAGTCACCTAGTGCAG”, the binding signal is reported as 11900 fluorescence intensity (a.u.). For “CATTCTCTTCTCAACCAATAACAACTCTTCCACCATTCACCGGAGTCACCTAGTGCAG”, the binding signal was 9540 fluorescence intensity (a.u.). In the case of “GAGGACGAAGTGGAGGCGGAGGGCAGGTGGGGAGGAGAGCCGGAGTCACCTAGTGCAG”, the binding signal is reported as 8660 fluorescence intensity (a.u.). With “CCTCACCGATGGATTTTTTAGCCCGATCCTACCCCTCCTACGGAGTCACCTAGTGCAG” the binding signal was 10500 fluorescence intensity (a.u.). In the case of “TACTATTTTTTTCTATAACTATTTATGTCACATGTAAATACGGAGTCACCTAGTGCAG”, the binding signal is reported as 8300 fluorescence intensity (a.u.). For “GGGGCTGCTTGGGCTTGTGTTGTTTTTTTGGCAGATGCATCGGAGTCACCTAGTGCAG”, the binding signal was 19100 fluorescence intensity (a.u.). “TGGATGGCCTTTTGTCTCTTTGTATATTATATATTTAGTTCGGAGTCACCTAGTGCAG” was tested, and the binding signal was 8260 fluorescence intensity (a.u.). With “TTTTGAGTTTTTGTGTGAACTGTTTGACCACTCGTCTTATCGGAGTCACCTAGTGCAG” the binding signal was 8250 fluorescence intensity (a.u.). For “TGACGCCGTTGACTTTTTCTCACATGTTTGACTATTCGTCCGGAGTCACCTAGTGCAG”, the binding signal was 49100 fluorescence intensity (a.u.). With “TTACCTCGCGTACCCTCGCACCCGTCTCCCGCAGACAGATCGGAGTCACCTAGTGCAG” the binding signal was 8480 fluorescence intensity (a.u.). “GCACCAACCATCTCACCCGTCCGACGTGGCAGCAGCAACCCGGAGTCACCTAGTGCAG” was tested, and the binding signal was 8770 fluorescence intensity (a.u.). “GAATTGTTGACCACGTGTTTCTGTTTGGACTCCTTTTTTTCGGAGTCACCTAGTGCAG” was tested, and the binding signal was 16400 fluorescence intensity (a.u.). “CACATGCTTATACCGTTCGTGCTGGAGTTCCTGATCGATGCGGAGTCACCTAGTGCAG” was tested, and the binding signal was 8070 fluorescence intensity (a.u.). With “ACCCTCCACCCGCCACCGCCACCGCCGCCTTCGCCGCCGCCGGAGTCACCTAGTGCAG” the binding signal was 9250 fluorescence intensity (a.u.). With “TTGGTGGGCCGTTATTTTGTTTGGGCTGGATTTGCACGTTCGGAGTCACCTAGTGCAG” the binding signal was 11700 fluorescence intensity (a.u.). With “GGTTTGTTTGTCGTTCATGTGACGAGCGCATCCGTTTTCCCGGAGTCACCTAGTGCAG” the binding signal was 9140 fluorescence intensity (a.u.). “TCCATGGATATTTTGTCTCTTCTGCTTGATCACTAGGCCCCGGAGTCACCTAGTGCAG” was tested, and the binding signal was 10100 fluorescence intensity (a.u.). With “GCTTGGGGTGGAATCGCGTGGACAGCGTGGGCCTCAGTCACGGAGTCACCTAGTGCAG” the binding signal was 12000 fluorescence intensity (a.u.). In the case of “ACTGTCTCGTATTCTATTCCTCATTCCTTCTCTTTTTTTCCGGAGTCACCTAGTGCAG”, the binding signal is reported as 19600 fluorescence intensity (a.u.). “CTATATCGCACGTACTCCGGTACCAACGATCCTATACCATCGGAGTCACCTAGTGCAG” was tested, and the binding signal was 9910 fluorescence intensity (a.u.). In the case of “GTTTAGTTGATTTCAGGGCCAGTTCTTGTGGGGTTTTCAACGGAGTCACCTAGTGCAG”, the binding signal is reported as 8490 fluorescence intensity (a.u.). With “GTTGACTTTTTAGTACGTGTTTGACCATTCGTCTTATTCACGGAGTCACCTAGTGCAG” the binding signal was 10100 ± 646 fluorescence intensity (a.u.). “TGGAGAGCGTTGCTTTTTTTGGGCGGGTTTGGATTTTTATCGGAGTCACCTAGTGCAG” was tested, and the binding signal was 21600 fluorescence intensity (a.u.). “AAAGTGATGTGGTGGTGGAGTTGTGGGTATATGATTTTATCGGAGTCACCTAGTGCAG” was tested, and the binding signal was 8790 fluorescence intensity (a.u.). In the case of “CATTTTTGTTTTTTACTGGGAGATTTTTTTTCCTTTTTCTCGGAGTCACCTAGTGCAG”, the binding signal is reported as 11200 fluorescence intensity (a.u.). In the case of “TTGGGTTTAGGGCGGTAATTCGGTTGACCGCGATAGTTCACGGAGTCACCTAGTGCAG”, the binding signal is reported as 12400 fluorescence intensity (a.u.). With “AAATGTTACAATCATGCTCCAAACTCACACCTTGTTTAACCGGAGTCACCTAGTGCAG” the binding signal was 8540 fluorescence intensity (a.u.). With “CTGTCGTGTTTCCTCTGATTAGTTCATACAGCATCTGTTACGGAGTCACCTAGTGCAG” the binding signal was 17600 fluorescence intensity (a.u.).
